Assay outcomes as filed in PubChem BioAssay.
Only some compounds are listed: those with a hit (about 10% of all), similar ones and a draw of the others.
KB-V1 cytotox: KB-V1 MDR subline cytotoxicity | KB-V1 MDR cells viability, CellTiter-Glo, 72 h | Potency, µM (highest dose often 46.1 µM), usual class: cytotoxic | AID 1347076 | hit rate 3.4% among 400,000; also: % is scaled to controls: 0 for no effect and ±100 for the full control effect; nearly all actives have a fitted effect of over 60% in size
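Cytotoxicity via CellTiter-Glo luminescence after 72 h compound exposure at 37 degrees C. Cells: drug-selected KB-V1 line, DMEM phenol-red free plus 10% FBS. Compounds tested at multiple concentrations; normalized data fitted to concentration-effect curves.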
RORg inh: blocks mouse ROR gamma transcriptional activity; Drosophila S2 Gal4-RORgamma UAS-luciferase reporter, 20 h; hit rate 5.4% among 310,000; AID 2551; Potency, µM (titrated, usually from 53.6 µM), for inactives: top-dose activity change, negative = inhibition, actives largely listed as inhibitors; P51450; also: % is scaled to controls: 0 for no effect and ±100 for the full control effect; nearly all actives have a fitted effect of over 60% in size
Target sequence (P51450 whole entry, looked up, the tested form may be a part): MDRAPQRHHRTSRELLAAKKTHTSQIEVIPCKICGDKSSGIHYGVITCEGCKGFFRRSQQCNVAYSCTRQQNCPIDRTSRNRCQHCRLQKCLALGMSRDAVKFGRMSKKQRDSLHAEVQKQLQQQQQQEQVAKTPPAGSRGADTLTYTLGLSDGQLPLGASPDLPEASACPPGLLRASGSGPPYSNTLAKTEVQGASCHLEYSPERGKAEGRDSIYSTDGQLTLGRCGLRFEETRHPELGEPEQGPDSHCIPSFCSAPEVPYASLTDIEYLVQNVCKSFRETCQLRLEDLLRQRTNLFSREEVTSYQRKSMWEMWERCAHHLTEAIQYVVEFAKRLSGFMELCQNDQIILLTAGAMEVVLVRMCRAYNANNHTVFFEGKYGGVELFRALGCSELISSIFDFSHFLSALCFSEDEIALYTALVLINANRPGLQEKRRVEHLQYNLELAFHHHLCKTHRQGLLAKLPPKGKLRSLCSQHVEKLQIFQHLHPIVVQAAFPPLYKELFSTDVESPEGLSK
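ROR gamma transcriptional activity was tracked as Gal4-UAS luciferase output in stably transfected Drosophila Schneider cells, with compound added 1 hr before 700 uM copper sulfate induction and a 20 hr ambient-temperature incubation.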
Gal4-VP16 FLuc: counter-screen for ROR gamma inhibitors: Gal4-VP16 reporter; Drosophila S2 Gal4-VP16 UAS-luciferase, luminescence, 20 h; Potency, µM (titrated, usually from 53.6 µM), without a hit: top-dose activity, negative = inhibition, hits mostly inhibitors; hit rate 3.5% among 310,000;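 also: Gal4-VP16 expression switched on by copper sulfate through the metallothionein promoter; % is scaled to controls: 0 for no effect and ±100 for the full control effect; nearly all actives have a fitted effect of over 50% in size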
KB-3-1 tox: KB-3-1 parental cell cytotoxicity | Potency, µM (highest dose often 46.1 µM), actives largely listed as cytotoxic | KB-3-1 viability, CellTiter-Glo ATP luminescence, 72 h | AID 1347075 | hit rate 1.4% among 400,000; also: % is scaled to controls: 0 for no effect and ±100 for the full control effect; nearly all actives have a fitted effect of over 60% in size
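Screening of KB-3-1 cells (DMEM, 10% FBS, phenol-red free) ran from lowest to highest compound concentration; after 72 h at 37 °C viability was read luminescently and curves fitted.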
MCF10A rerep: inducers of DNA re-replication in MCF 10A breast cells. MCF 10A DNA re-replication, Hoechst nuclear intensity, 48 h. Potency, µM (top dose mostly 46.1 µM), without a hit: top-dose activity, positive = re-replication, hits mostly activators. hit rate 2.9% among 350,000. AID 624296; also: % of control where 0% means no effect; nearly all actives have a fitted effect of over 50% in size
SW480 rerep: inducers of DNA re-replication in SW480 colon cancer cells; SW480 DNA re-replication, Hoechst DNA content imaging, 48 h; Potency, µM (titrated, usually from 46.1 µM), inactives show at the highest dose re-replication activation, most hits filed as activators; hit rate 1.8% among 340,000; also: % of control where 0% means no effect; nearly all actives have a fitted effect of over 55% in size
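Compounds, transferred as 23 nL by pin tool, were incubated with cells for 48 hr; DNA content per nucleus was then quantified by Hoechst staining and fluorescence plate imaging.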
An asterisk follows results filed as active; i = inactive; ? = inconclusive; . = not tested or not shown; [ ] = another dose, or the depositor's remark. Calls follow the shape of the dose curve; as a rule, active = well fitted curve in the direction sought with a large enough effect; inconclusive = small, poorly fitted or top-dose-only effect, or another doubt; inactive = no such curve, though single readings can be large; an effect the other way counts as inactive or inconclusive. Potency is read from the fitted curve at half-maximal effect.

SMILES | KB-V1 cytotox | RORg inh | Gal4-VP16 FLuc | KB-3-1 tox | MCF10A rerep | SW480 rerep
O=C(/C=C/c1ccc(Cl)cc1Cl)Nc1cccc(S(=O)(=O)NC2=NCCC2)c1 | i | 7.08µM* | 8.91µM* | ? | -24.5% | -47.9%
Cc1ccccc1-c1nnc(CN2CCN(c3ccccn3)CC2)o1 | i | . | . | i | . | .
C/C(=N\NC(=O)c1ccccc1N)c1ccc(NC(=O)Cc2ccccc2)cc1 | ? | 7.2% | -0.1% | i | -1.3% | 3.6%
COc1ccc(-n2c(SCc3nnc(-c4ccccc4)o3)nnc2-c2ccccc2)cc1 | 2.31µM* | 30.3% | 0.3% | i | 17.3% | -15.2%
CC1CC=CC2C1C(=O)N(Cc1ccccc1)C2c1ccc(-c2cc3ccccc3s2)cc1F (centres undefined) | . | 15.3% | ? | . | . | .
CO[C@H]1COC(=O)C/C=C\[C@H](C)[C@@H](OC)COC(=O)[C@@H](C)COC(=O)C/C=C\[C@@H]1C | . | 20.9%[10 µM] | -1.3%[10 µM] | . | . | .
O=C(CC(O)(CC(=O)OCc1ccccc1)C(=O)OCc1ccccc1)OCc1ccccc1 | i | . | . | i | 18.4µM* | 21.8%
Cc1cccc(N2CCN(C(=O)Nc3ccc(F)cc3)CC2C)c1 (centres undefined) | i | . | . | i | . | .
CCOC(=O)c1cc(S(=O)(=O)Nc2ccccc2)[nH]n1 | i | . | . | i | . | .
O=C(c1ccc(CNS(=O)(=O)c2ccc(F)cc2)cc1)N1CCCCCC1 | ? | . | . | i | . | .
CC(C)CC(=O)/C(=C\c1ccc(Cl)cc1Cl)n1cncn1 | i | 4.47µM* | 5.01µM* | ? | 4.61µM* | 6.51µM*
Cc1ccsc1/C=N/n1c(-c2ccco2)n[nH]c1=S | i | -71.4% | -22.6% | i | -185.1%[0.0737 µM] | 4.5%
Cc1onc(-c2ccccc2Cl)c1C(=O)OCC(=O)Nc1cccc(S(=O)(=O)N(C)C)c1 | 8.2µM* | -8.4% | ? | ? | 11.5% | 9.3%
NC(=O)N/N=C/c1c(Sc2nnnn2-c2ccccc2)nc2ccccn2c1=O | i | ? | ? | ? | 14.6µM* | 7.31µM*
CCC1(c2ccccc2)NC(=S)N(c2cccc(C)c2C)N1 (centres undefined) | i | 1.26µM* | 7.94µM* | i | 12.6% | -7.9%
COc1ccnc(N2CCN(c3cccc(C(F)(F)F)c3)CC2)c1C#N | i | -14.7% | 1.9% | i | 20.6µM* | ?
COc1cc(C(=O)Oc2ccccc2/C=N/NC(=O)c2ccc(Cl)cc2Cl)cc(OC)c1OC | ? | 7.08µM* | 11.2µM* | i | ? | ?
CCN(C(C)=O)c1cnc(C=NNC(N)=S)c2ccccc12 | 14.6µM* | . | . | i | 4.61µM* | 10.3µM*
CCOc1ccc(NS(=O)(=O)c2ccc(C(=O)N3CCN(C(C)=O)CC3)cc2)cc1 | ? | ? | 20µM* | ? | 10.1% | 0.7%
CCOC(=O)c1c(N)sc(C(O)(C(F)(F)F)C(F)(F)F)c1-c1ccc(Cl)cc1 | i | ? | ? | i | 14.6µM* | ?
CN(C)CCCN1c2ccccc2C(C)(C)c2ccccc21 | . | 2.1%[10 µM] | 6.1% | . | ? | ?
O=C(/C=C/c1ccnc2ccccc12)c1cccs1 | ? | ? | 14.1µM* | i | 9.2µM* | ?
CCOC(=O)c1ccc(NC(=O)/C=C/c2cccs2)cc1 | i | ? | -7.2% | i | ? | ?
CCC(=O)NC(=S)Nc1ccc(-c2nc3ccc(C)cc3s2)cc1 | i | 1.12µM* | 0.891µM* | ? | -4.0% | -1.3%
COc1cccc(-c2nc(N(C)Cc3ccco3)c3ccccc3n2)c1 | . | 12.3% | 3.7% | . | . | .
SMILES | KB-V1 cytotox | RORg inh | Gal4-VP16 FLuc | KB-3-1 tox | MCF10A rerep | SW480 rerep
Cc1ccc(C(=O)N2CCCCC2)cc1S(=O)(=O)N1CCCC1 | i | 7.0% | -4.2% | i | 0.1% | 0.9%
COC(=O)C1=C(C)N(c2ccc(Cl)c(Cl)c2)C(=O)C1 | i | 4.47µM* | 12.6µM* | ? | ? | ?
CCOc1ccc(N(Cc2cc3ccc(C)cc3[nH]c2=O)S(=O)(=O)c2ccccc2)cc1 | i | -2.8% | -10.5% | 16.4µM* | 20.6µM* | 20.6µM*
O=C(CNC(=O)c1ccc(S(=O)(=O)N2CCCC2)cc1)N/N=C/c1ccccc1Cl | i | ? | -6.9% | i | 3.7% | 15.3%
Cn1nc(C(F)(F)F)c(/C=N/OC(=O)c2ccccc2)c1SCc1ccccc1Cl | 11.6µM* | ? | 2.0% | ? | 18.4µM* | 16.4µM*
O=C1c2ccccc2NC(c2ccc(-c3cccc([N+](=O)[O-])c3)o2)N1O (centres undefined) | 2.31µM* | ? | ? | ? | 19.5% | 25.1%
CCN1CCN(CCNC(=O)c2ccc3c(c2)N(Cc2ccc(F)cc2)C(=O)/C(=C/c2ccccc2)S3)CC1 | ? | 15.8µM* | ? | ? | ? | ?
CC1(C)S[C@@H]2[C@H](NC(=O)COc3ccccc3)C(=O)N2[C@@H]1C(=O)OCc1cccc2cccnc12 | i | . | . | i | . | .
Nc1cc(=O)[nH]c(=S)[nH]1 | i | . | . | i | . | .
CS(=O)(=O)c1ccc(N)c(SSc2cc(S(C)(=O)=O)ccc2N)c1 | i | . | . | i | 3.66µM* | -4.2%
O=C(O)CCN1C(=O)/C(=C/c2ccc(-c3nc4ccccc4s3)o2)SC1=S | i | 23.4% | -11.9% | i | 2.5% | -7.0%
Nc1ccc(C(=O)N/N=C\c2cc(N=Nc3cccc4ccccc34)ccc2O)cc1 | ? | 1.58µM* | 5.62µM* | ? | 423.2%[0.0737 µM] | ?
Cc1ccc(NC(=O)c2ccc(NC(=O)N3CCSc4nc(C)cc(C)c43)cc2)c(Cl)c1 | i | . | . | i | . | .
COc1ccc(C(C)=O)cc1CSc1nnc(-c2ccc(Cl)cc2)n1-c1ccccc1 | 14.6µM* | ? | 15.8µM* | ? | ? | 9.9%[9.22 µM]
CC(C)CSc1nc2ccccc2[nH]1 | ? | -9.0% | -3.8% | i | 0.581µM* | ?
CCc1cccc(CC)c1NC(=O)C(CC)n1nc(C)n2c(cc3cc(C)ccc32)c1=O (centres undefined) | i | . | . | i | . | .
COC(=O)Cc1ccc(NC(=S)NCc2ccc(F)cc2)cc1 | i | ? | ? | i | 1.2% | -3.8%
O=C(O)CSc1ncccc1C(=O)O | i | 0.6% | -14.2% | i | 9.2µM* | 6.4%
COc1ccc2c(CNCc3ccc(C)o3)c(C(=O)O)n(Cc3ccccc3C)c2c1 | i | . | . | i | . | .
CCc1nnc(NC(=O)c2sc3nc4c(cc3c2N)CCCCCC4)s1 | i | ? | ? | i | 18.4µM* | ?
CCN(CC(=O)Nc1ccccc1OC)C(=O)COc1ccc2ccccc2c1 | 14.6µM* | 0.1% | -2.7% | i | 0.7% | -14.3%
N#Cc1ccc(NC(=O)c2ccc3c(c2)nnn3C2CCCC2)cc1 | i | . | . | i | . | .
Cc1ccc(C=NNC(=O)C(=O)Nc2ccc(Cl)c([N+](=O)[O-])c2)cc1 | i | . | . | i | . | .
CCC(=O)O[C@@H]1[C@H](C)O[C@H](O[C@H]2[C@@H](N(C)C)[C@H](O)[C@@H](O[C@@H]3[C@@H](CC=O)C[C@@H](C)[C@@H](O)/C=C\C=C/C[C@@H](C)OC(=O)C[C@@H](OC(=O)CC)[C@H]3OC)O[C@H]2C)C[C@]1(C)O | . | -4.5%[2.98 µM] | -11.8%[17 µM] | . | -2.4%[20.6 µM] | -1.5%[20.6 µM]
Cc1ccc(NC(=O)C2CCCN(c3ncccn3)C2)cc1F (centres undefined) | 16.4µM* | 35.3% | 13.5% | i | 1.6% | 5.4%
CCOC(=O)N1CCN(c2ncc3c(n2)CC(c2ccc(OC)c(OC)c2)CC3=O)CC1 (centres undefined) | 4.11µM* | . | . | ? | . | .
